From PubChem BioAssay (NCI)
This is part of a sample that, as a whole, favours compounds with a hit. Of some 83,000 tested, about 20% had one in any assay.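 Treatment: one concentration, 48 hours, 96-well format. Scoring: percent growth, with anything below 10 considered active.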

Key:
Experiment in all cases: NCI-60 one-dose screen, 48 h (100 = growth as untreated, 0 = no growth, -100 = all killed)
Details in all cases: 10 µM unless noted
[1] = test system: HT29 colon
[2] = test system: SNB-75 CNS
[3] = test system: SNB-19 CNS
[4] = test system: U251 CNS
[5] = test system: SK-MEL-5 melanoma
[6] = test system: UACC-62 melanoma
[7] = test system: LOX IMVI melanoma
[8] = test system: SK-MEL-28 melanoma
[9] = test system: SK-MEL-2 melanoma
[10] = test system: EKVX NSCLC
[11] = test system: SN12C renal
[12] = test system: UO-31 renal
[13] = test system: TK-10 renal
[14] = test system: ACHN renal
[15] = test system: CAKI-1 renal
[16] = test system: A498 renal
[17] = test system: CCRF-CEM leukemia
[18] = test system: MOLT-4 leukemia
[19] = test system: SR leukemia

Measured: growth

[O-]/[N+](=C\C=C\c1ccccc1)c1ccccc1
inactive: [1] 102% | [2] 91.8% | [3] 96.8% | [4] 98.8% | [5] 102% | [6] 93.8% | [7] 96.8% | [8] 110% | [9] 100% | [10] 100% | [11] 106% | [12] 97.4% | [13] 144% | [14] 108% | [15] 103% | [16] 96.9% | [17] 88% | [18] 85.1% | [19] 73%

O=c1ccn(C2OC(CO)C(O)C2F)c(=O)[nH]1 (configuration not stated)
inactive: [1] 104% | [2] 93% | [3] 101% | [4] 113% | [5] 107% | [6] 92.4% | [7] 106% | [8] 116% | [9] 119% | [10] 102% | [11] 102% | [12] 101% | [13] 124% | [14] 107% | [15] 107% | [16] 110% | [17] 119% | [18] 168% | [19] 111%

COc1cc(-c2cc(C(=O)Nc3nc4ccccc4s3)nc3cc(-c4ccccc4)nn23)cc(OC)c1OC
inactive: [1] 17.4% | [2] 36.6% | [3] 98.5% | [4] 66.7% | [5] 35.5% | [6] 67.8% | [7] 27.4% | [8] 39.9% | [9] 73.7% | [10] 107% | [11] 99.5% | [12] 87.9% | [13] 106% | [14] 101% | [15] 84.6% | [16] 127% | [17] 72.3% | [18] 76% | [19] 67%
